This is an account of results in PubChem BioAssay AID488969 (Vanderbilt High Throughput Screening Facility, 2010).

Each structure is given as a SMILES string. In all, about 110,000 compounds were measured (“z-score”: median about -0.1, highest 2% from about 2 on). For the sample, the highest values were picked, then their nearest neighbours and some compounds at random. The source made the active and inactive calls.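 The calls were made as follows: active = z-score in the third read window above 3 or below -3; inactive = the rest.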

In the test the target is Metabotropic glutamate receptor 8 (Rattus norvegicus) (UniProt P70579). Description: mGluR8 Gi/Go-coupled signaling modulation – cell-based, rat, thallium flux, HTS, primary screen (AID 488969). The settings on record: HEK293 rat mGluR8, GIRK (G protein-gated inwardly rectifying potassium channel) thallium flux, FluoZin2; at 10 µM; stronger effect = higher value; submaximal glutamate (EC20) added with thallium.
Chain of Metabotropic glutamate receptor 8 (Rattus norvegicus) (P70579 whole entry, looked up): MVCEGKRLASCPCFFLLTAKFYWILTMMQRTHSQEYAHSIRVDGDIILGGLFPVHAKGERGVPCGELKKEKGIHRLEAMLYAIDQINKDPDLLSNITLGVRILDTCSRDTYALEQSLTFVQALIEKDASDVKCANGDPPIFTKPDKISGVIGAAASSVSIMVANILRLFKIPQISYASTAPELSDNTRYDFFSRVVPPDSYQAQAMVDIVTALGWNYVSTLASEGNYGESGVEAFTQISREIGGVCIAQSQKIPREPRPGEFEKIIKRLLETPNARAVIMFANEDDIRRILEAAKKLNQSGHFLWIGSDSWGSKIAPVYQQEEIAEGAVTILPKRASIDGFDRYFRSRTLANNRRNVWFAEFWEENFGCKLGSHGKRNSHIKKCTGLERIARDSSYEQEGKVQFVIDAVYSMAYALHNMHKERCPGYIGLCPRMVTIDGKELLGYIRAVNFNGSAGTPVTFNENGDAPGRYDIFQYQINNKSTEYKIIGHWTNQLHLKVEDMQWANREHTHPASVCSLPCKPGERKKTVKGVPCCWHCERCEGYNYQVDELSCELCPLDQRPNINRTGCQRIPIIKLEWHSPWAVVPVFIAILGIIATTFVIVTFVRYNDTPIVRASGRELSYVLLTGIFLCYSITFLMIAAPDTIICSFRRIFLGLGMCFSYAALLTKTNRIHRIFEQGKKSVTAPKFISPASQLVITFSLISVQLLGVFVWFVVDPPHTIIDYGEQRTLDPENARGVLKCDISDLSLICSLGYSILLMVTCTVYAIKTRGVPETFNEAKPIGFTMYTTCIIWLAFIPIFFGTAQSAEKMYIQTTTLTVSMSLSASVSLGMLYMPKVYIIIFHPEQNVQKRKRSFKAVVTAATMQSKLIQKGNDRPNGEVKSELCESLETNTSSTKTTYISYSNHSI
For the compound `COc1ccc(CNC(=O)Cc2c(C(=O)O)[nH]c3ccccc23)cc1`, the z-score is -0.136.

Compound `CCNC(=S)NN=C1CCC(C(C)(C)C)CC1` (stereo not given) returned a z-score of 0.883.

On to `COCCn1c(SCc2nc(N)nc(Nc3ccccc3C)n2)nc2ccccc2c1=O`, for which the z-score was -0.279.

As to `CN(Cc1nc2ccccc2c(=O)[nH]1)c1ccccc1`, the z-score amounted to -0.0308.

Compound `Cc1cc(C)nc(N2CCCC(C(=O)NCCC3=CCCCC3)C2)n1` (stereo not given) registered a z-score of 0.000737.

`C/C(=N/NC(=O)c1cc(Cl)ccc1O)C12CC3CC(CC(C3)C1)C2`: the z-score is 3.19 (active).

For the compound `CC(C)C(NC(=O)c1ccccc1NC(=O)c1ccco1)C(=O)O` (stereo not given), the z-score was -0.744.

As to `CC(C)CC(NS(=O)(=O)c1ccc2c(c1)oc(=O)n2C)C(=O)NC1CCCc2ccccc21` (stereo not given), the z-score was 5.09 (active).

As for `CC1CCN(c2ccc(NC(=S)NC(=O)c3ccco3)cc2)CC1`, the z-score is 4.93 (active).

`C=CCSc1nnc(NC(=O)c2cccc(S(=O)(=O)N(C)c3ccccc3)c2)s1`: the z-score came to 0.542.

Regarding `CCC(=O)Nc1nnc(SCc2ccc(F)cc2)s1`, the z-score is -0.00764.

Regarding `CCOC(=O)c1c(NS(=O)(=O)c2cccc(OC)c2)sc2c1CCC2`, the z-score is 16.9 (active).

As to `O=C(NCCCc1ccccc1)Nc1ccccc1`, the z-score is 0.456.

With `Cc1cccc(NC(=S)NC(C)CCc2ccccc2)c1` (stereo not given), the z-score was 0.2.

With `Cc1c(NC(=O)C(C)OC(=O)c2sc3ccccc3c2Cl)c(=O)n(-c2ccccc2)n1C` (stereo not given), the z-score was -0.273.

For the compound `COc1ccc(/C=N/n2c(N)nc(-c3ccccc3)c2-c2ccccc2)cc1`, the z-score was -0.377.

Regarding `COc1ccc(N(CC(=O)NCc2cccc(OC)c2)S(=O)(=O)c2c(C)noc2C)cc1`, the z-score was -0.199.

In turn, `O=C1C2C3C=CC(C3)C2C(=O)N1Cc1ccc(CN2C(=O)C3C4C=CC(C4)C3C2=O)cc1` (stereo not given) returned a z-score of -0.294.

In turn, `Cn1c(SCC(=O)c2ccc(F)cc2)nnc1-c1ccccc1N` had a z-score of -0.0125.

`O=C(CCSCCC(=O)NCc1ccco1)NCc1ccco1` showed a z-score of -0.212.

With `CCN1CCCC1CNC(=O)CS(=O)(=O)Cc1nc(-c2ccccc2C)oc1C` (stereo not given), the z-score was determined as 1.21.

`COc1cc(NS(=O)(=O)c2cc(C)ccc2OC)c(OC)cc1Cl` gave a z-score of 0.494.

`Cc1ccc(C(=O)N/N=c2\sc3ccccc3n2C)cc1`: the z-score was 0.37.

In turn, `CCOc1ccc(CCNC(=O)CN2CCN(Cc3ccccc3F)C2=O)cc1OCC` gave a z-score of 0.219.

On to `Cc1ccc(S(=O)(=O)N(C)/C(=N/S(=O)(=O)c2ccccc2)c2ccccc2)cc1`, for which the z-score is -0.162.

`N#CCSc1nnc(-c2ccccc2O)n1Cc1ccccc1` registered a z-score of -0.264.

As for `C=CCn1c(CCNC(=O)c2cccs2)nnc1SCC(=O)c1ccc(Cl)cc1`, the z-score came out at -0.334.

Regarding `CCOc1ccccc1NC(=O)CN(C)S(=O)(=O)c1cccc2nsnc12`, the z-score is -0.173.

For the compound `Cc1ccc(CN(Cc2ccco2)S(=O)(=O)c2ccc(S(=O)(=O)NCC3CCCO3)cc2)cc1` (stereo not given), the z-score is -0.00067.

As for `Cc1ccc(-c2nnc(CSc3nnc(C)s3)o2)cc1`, the z-score is 0.552.

As to `c1coc(CN(Cc2ccco2)c2ncnc3c2oc2ccccc23)c1`, the z-score worked out at -2.18.

As for `Clc1cccc(CSc2nc3ccncc3[nH]2)c1`, the z-score is 9.69 (active).

With `CCOC(=O)c1cnc(-c2ccccc2)nc1Oc1ccc(C)cc1`, the z-score was 2.4.

Consider `CCN(CC)CCn1c(=S)[nH]c2cc(Cl)ccc2c1=O`, for which the z-score was 1.41.

Consider `O=C(NC(=S)NC1CCCCCCCCCCC1)c1cccnc1`, for which the z-score was -0.0629.

On to `OCCN(Cc1ccccc1)CC1CCCCC1`, for which the z-score is 0.614.

For the compound `S=C1CCSc2ccc(Cl)cc2N1`, the z-score is 9.14 (active).

`Cc1cccc(-c2nnn(Cc3nnc(NC(=O)c4ccccc4)s3)n2)c1` showed a z-score of -0.0603.

Take `O=C(CSc1nc2c(c(C(F)(F)F)n1)CCc1ccccc1-2)NCc1ccccc1`: the z-score turned out to be 0.257.

For the compound `COc1ccc(CCCC(=O)NC2CCCCC2)cc1`, the z-score is -0.301.

Turning to `O=C(CCc1ccccc1)Nc1cc(Cl)ccc1O`, the z-score is -0.624.

Consider `O=C(NNS(=O)(=O)c1cc(Cl)cc(Cl)c1)c1sccc1-n1cccc1`, for which the z-score was 1.93.

In turn, `CCCCC1S/C(=N/N=C/c2ccc(OC)cc2)N(Cc2ccc(OC)cc2)C1=O` (stereo not given) gave a z-score of -0.524.

As to `CC(C)c1ccc(-c2noc(C3CCCN(S(C)(=O)=O)C3)n2)cc1` (stereo not given), the z-score is 5.82 (active).

With `O=C(O)/C(=C\c1ccc(Br)cc1)c1ccc(S(=O)(=O)N2CCCCC2)s1`, the z-score was -0.862.

`COc1ccc(NC(=O)C2CCN(C(=O)c3ccccc3)CC2)c(OC)c1`: the z-score was -1.36.

`CCCN(/C=N/c1sc2c(c1C#N)CCCCC2)CCC` displayed a z-score of -0.155.

On to `Nc1ccc(C(=O)OCC(=O)NC2CCCc3ccccc32)cc1[N+](=O)[O-]` (stereo not given), for which the z-score was -0.347.

For `Fc1cccc(-n2c(-c3ccco3)nc3nc4ccccc4nc32)c1`, the z-score was 3.05 (active).

On to `CCNC(=S)NNC(=O)c1csc2c1CCCC2`, for which the z-score is -0.209.

The compound `Nc1cc(=O)[nH]c(SCC(=O)Nc2cccc(Cl)c2)n1` registered a z-score of 0.151.

With `CCN(CC)CCCNC(=O)c1cc(-c2ccc(Cl)c(Cl)c2)on1`, the z-score was 5.37 (active).

On to `O=C1CCN(C(=O)Nc2cccc(Cl)c2)N1`, for which the z-score amounted to -0.0566.

As to `CC1CC2=C(CC1/C=N/NC(N)=S)C(C)(C)CCC2` (stereo not given), the z-score is 3.44 (active).

Consider `CCCCN(CCCC)S(=O)(=O)c1ccc2[nH]c(=O)[nH]c2c1`, for which the z-score was -0.144.

As to `C=CCNC(=S)NNC(=O)c1ccc(OCCC)cc1`, the z-score was 0.095.

Take `C=CCN(Cc1cccc(OC)c1OC)S(=O)(=O)N(C)C`: the z-score is -0.164.

Turning to `Cc1ccccc1NC(=O)NCC1CCCO1` (stereo not given), the z-score was 0.73.

On to `COc1ccc(Cn2nnnc2C(c2ccc(F)cc2)N2CCN(C3CCCC3)CC2)cc1` (stereo not given), for which the z-score is 3.92 (active).

`O=C(COC(=O)c1cn(-c2ccccc2)nc1-c1ccccc1)c1ccc([N+](=O)[O-])cc1`: the z-score was -0.413.
